Data reported in PubChem BioAssay (NCI).
This is part of a sample that, as a whole, favours compounds with a hit. Of some 83,000 tested, about 20% had one in any assay.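 Negative percent growth values reflect cell death: -40 means 40% of the cells present at the start died, and -100 means all died.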 Activity calls are given as the source filed them. Rule for the calls: active = growth percent below 10; inactive = the rest.

Legend:
Test in all cases: NCI-60 one-dose screen, 48 h (100 = growth as untreated, 0 = no growth, -100 = all killed)
[1] = system: SR leukemia; settings: 10 µM
[2] = system: OVCAR-8 ovarian; settings: 10 µM
[3] = system: OVCAR-5 ovarian; settings: 10 µM
[4] = system: OVCAR-4 ovarian; settings: 10 µM
[5] = system: SK-OV-3 ovarian; settings: 10 µM
[6] = system: IGROV1 ovarian; settings: 10 µM
[7] = system: OVCAR-3 ovarian; settings: 10 µM
[8] = system: HS 578T breast; settings: 10 µM
[9] = system: NCI/ADR-RES ovarian; settings: 10 µM
[10] = system: T-47D breast; settings: 10 µM
[11] = system: BT-549 breast; settings: 10 µM
[12] = system: MDA-MB-435 melanoma; settings: 10 µM
[13] = system: SW-620 colon; settings: 10 µM
[14] = system: MCF7 breast; settings: 10 µM unless noted
[15] = system: HCT-116 colon; settings: 10 µM
[16] = system: HCC-2998 colon; settings: 10 µM
[17] = system: KM12 colon; settings: 10 µM

Measured: growth

CCCCCCCCCCC1CO1 (stereo unspecified)
inactive: [1] 98.5% | [2] 109% | [3] 111% | [4] 98.8% | [5] 101% | [6] 111% | [7] 111% | [8] 118% | [9] 110% | [10] 103% | [11] 109% | [12] 112% | [13] 106% | [14] 92.4% | [15] 102% | [16] 102% | [17] 109%

CCOC(=O)c1coc(C(=O)OCC)c1C(=O)OCC
inactive: [1] 113% | [2] 118% | [3] 114% | [4] 119% | [5] 120% | [6] 112% | [7] 111% | [8] 117% | [9] 119% | [10] 117% | [11] 119% | [12] 108% | [13] 113% | [14] 113% | [15] 115% | [16] 108% | [17] 106%

Cc1nc2ccccc2c(C(=O)O)c1O
inactive: [1] 95.6% | [2] 102% | [3] 91.4% | [4] 116% | [5] 95.3% | [7] 113% | [8] 88.1% | [9] 94.5% | [10] 91.3% | [12] 112% | [13] 110% | [14] 103% | [15] 88.3% | [16] 89% | [17] 120%

C/C(=N/NC(N)=O)c1ccco1
inactive: [1] 87.3% | [2] 106% | [3] 100% | [4] 110% | [5] 84.1% | [6] 104% | [8] 110% | [9] 101% | [10] 83.5% | [11] 102% | [12] 107% | [13] 109% | [14] 98.4% | [15] 101% | [16] 92.1% | [17] 102%

Cc1ccc(C(=O)c2ccccc2)c(C)c1
inactive: [1] 127% | [2] 109% | [3] 95.3% | [4] 103% | [5] 99.2% | [6] 101% | [7] 112% | [8] 113% | [10] 96.4% | [11] 99.6% | [12] 118% | [13] 98.7% | [14] 101% | [15] 94.8% | [17] 107%

CC(=Nc1ccccc1)C1=C(O)C(Cc2cccc(F)c2)NC1=O (stereo unspecified)
active: [1] 0.385% | [2] 1.8% | [7] -36.1% | [9] 7.11% | [11] -20.2% | [12] -46.2% | [15] 7.22% | [17] -3.04%
inactive: [3] 25.6% | [4] 36.4% | [6] 13.8% | [8] 45.6% | [10] 72.6% | [13] 26.8% | [14] 20.9% | [16] 26.9%

O=C(NCO)c1ccccc1
inactive: [1] 98.3% | [2] 108% | [3] 104% | [4] 109% | [5] 104% | [6] 97.2% | [7] 104% | [8] 111% | [9] 109% | [10] 102% | [12] 108% | [13] 103% | [14] 101% | [15] 105% | [16] 111% | [17] 102%

CC(=O)Nc1ccc(NC(C)=O)c2c1C(=O)c1ccccc1C2=O
inactive: [1] 78.9% | [2] 92.8% | [3] 88.4% | [5] 88.5% | [6] 67% | [7] 104% | [8] 102% | [9] 95.4% | [10] 81.2% | [11] 36.4% | [12] 107% | [13] 91% | [14] 87.3% | [15] 79.3% | [16] 105% | [17] 94.5%

Cc1ccccc1C1N=C2Oc3ccccc3C=C2C(=O)N1 (stereo unspecified)
active: [5] -6.3% | [7] -27.1% | [12] -57.7%
inactive: [1] 45.2% | [2] 53.3% | [3] 17.3% | [4] 74.5% | [6] 43.3% | [8] 32.8% | [10] 48.1% | [11] 27.2% | [13] 40% | [14] 20.8% | [15] 42.1% | [16] 26.1% | [17] 64.8%

CC(C)(C)c1cc(O)c(C(C)(C)C)cc1O
inactive: [1] 92.5% | [2] 93% | [3] 97.2% | [4] 74.6% | [5] 125% | [6] 110% | [7] 99.2% | [8] 98.8% | [9] 100% | [10] 95% | [11] 81.3% | [12] 91.9% | [13] 97% | [14] 83.7% | [15] 86.6% | [17] 101%

O=c1cc(-c2ccccc2)oc2c1ccc1ccccc12
inactive: [1] 67.3% | [2] 82.3% | [3] 96% | [4] 93.6% | [5] 88.2% | [6] 94.1% | [7] 107% | [8] 97.8% | [9] 82.6% | [10] 72% | [11] 97.6% | [12] 88.6% | [13] 99.2% | [14] 67.3% | [15] 85.5% | [16] 98.8% | [17] 98.8%

CCOC(=O)CSc1c([N+](=O)[O-])ncn1C
inactive: [1] 86.4% | [2] 103% | [3] 91.8% | [4] 105% | [5] 110% | [6] 95.5% | [7] 103% | [8] 103% | [9] 101% | [10] 101% | [12] 101% | [13] 103% | [14] 88.2% | [15] 103% | [16] 107% | [17] 96.2%

COC(=O)/C=C/C(=O)NC(N)=O
inactive: [1] 95.9% | [2] 99.5% | [3] 98.3% | [4] 98.5% | [6] 116% | [7] 107% | [8] 107% | [9] 109% | [10] 95.3% | [11] 99.4% | [12] 99% | [13] 103% | [14] 94.8% | [15] 103% | [16] 122%

Brc1cnc2ccccc2c1
inactive: [1] 103% | [2] 104% | [3] 96.3% | [4] 118% | [5] 111% | [6] 107% | [7] 99.7% | [9] 102% | [10] 108% | [11] 103% | [12] 105% | [13] 95.8% | [14] 101% | [15] 106% | [16] 100% | [17] 100%

C/C(O)=C(\C=N\C(N)=S)C(=O)Nc1ccccc1
inactive: [1] 91.7% | [2] 99.7% | [3] 113% | [4] 101% | [5] 100% | [6] 103% | [7] 108% | [10] 102% | [11] 108% | [12] 110% | [13] 110% | [14] 102% | [15] 102% | [16] 110% | [17] 104%

NC(=O)NC(=O)c1ccc(Cl)cc1
inactive: [1] 88.9% | [2] 106% | [3] 113% | [5] 103% | [6] 92.6% | [7] 125% | [8] 97.9% | [9] 107% | [10] 96.9% | [11] 99.4% | [12] 102% | [13] 102% | [14] 95.4% | [15] 87.9% | [16] 111% | [17] 110%

COc1ccc(C(C)C=O)cc1 (stereo unspecified)
inactive: [1] 102% | [2] 109% | [3] 117% | [4] 110% | [6] 116% | [7] 108% | [9] 104% | [10] 97.9% | [12] 113% | [14] 95.9% | [15] 101% | [16] 109% | [17] 107%

CCCC(C)OCC(=O)O (stereo unspecified)
inactive: [1] 94.5% | [2] 97.2% | [3] 108% | [4] 84.8% | [6] 105% | [7] 108% | [8] 117% | [9] 107% | [10] 126% | [11] 127% | [12] 108% | [13] 101% | [14] 99.9% | [15] 101% | [16] 106%

Oc1ccc(Cc2ccccc2)c2cccnc12
inactive: [2] 15.5% | [3] 37.2% | [4] 23.1% | [5] 19.9% | [7] 28.9% | [10] 25.3% | [11] 11% | [12] 32.2% | [13] 31.4% | [14] 14.1% | [16] 26.2% | [17] 24.8%
active: [1] 5.04% | [6] -4.71% | [9] 0.0508% | [15] 7.1%

O=C(O)C(Cc1ccccc1)C(=O)O
inactive: [1] 101% | [2] 109% | [3] 111% | [4] 96.3% | [5] 103% | [6] 113% | [7] 110% | [8] 104% | [10] 103% | [11] 99.1% | [12] 111% | [13] 105% | [14] 99.8% | [15] 96.8% | [16] 106% | [17] 107%

c1cc[n+](C2c3ccccc3C([n+]3ccccc3)c3ccccc32)cc1 (stereo unspecified)
inactive: [1] 50.6% | [2] 46.8% | [3] 95% | [4] 75.3% | [5] 92.5% | [6] 30.4% | [7] 77.1% | [9] 106% | [10] 75.5% | [11] 100% | [12] 79.3% | [13] 69.8% | [14] 68.8% | [15] 68.2% | [16] 68.2% | [17] 56.7%
